{
  "source": "PubChem BioAssay (NCATS)",
  "note": "Results filed as inconclusive are left out. A call without a number means that no potency is given here. The source made the active and inactive calls. Calls come from the whole dose curve; as a rule, active = well fitted cell-killing curve with a large enough effect; inconclusive = small, poorly fitted or top-dose-only effect; inactive = flat fitted curve, though single readings scatter. Potency is the fitted concentration of half-maximal effect.",
  "data": [
    {"assay": "Cell Viability - LYMP2-024 (AID 988); note: nearly all actives have a fitted effect of over 60% in size", "details": "LYMP2-024 lymphoblastoid cell viability; series mostly up to 92.2 µM", "from_the_text": "NIH Chemical Genomics Center [NCGC]\nNIH Molecular Libraries Screening Centers Network [MLSCN]\nNational Institutes of Environmental Health Sciences [NIEHS]\nNational Toxicology Program [NTP]\nWe have developed a 1536-well cell-based assay for quantitative high throughput screening (qHTS) against a number of cell lines to determine in vitro cytotoxicity of small molecules. This particular assay uses a human lymphoblastoid cell line (LYMP2-024) purchased from Coriell Institute for Medical Research.\nNCGC Assay Protocol Summary:\nThe CellTiter-Glo luminescent cell viability assay (Promega) is a homogeneous method to measure the number of viable cells in culture. The end point readout of this assay is based on quantitation of intracellular ATP, an indicator of metabolic activity, using the luciferase reaction. Luciferase catalyzes the oxidation of beetle Luciferin to oxyluciferin and light in the presence of ATP. The luminescent signal is proportional to amount of ATP present.\nUsing the CellTiter-Glo luminescent cell viability assay, the amount of cellular ATP was measured in the lymphoblastoid cell line with complete culture medium following compound treatment for 24 hours. The assay was performed in opaque white Kalypsys 1536-well plates. In the screen, tetraoctylammonium bromide was used as positive control. Library compounds were measured for their ability to cause acute toxicity in the cell line, as reflected by a decrease in intracellular ATP levels, in a concentration-dependent manner. […] AC50 values were determined from concentration-response data modeled with the standard Hill equation.\nqHTS protocol for CellTiter Glo lymphoblastoid cellular assay\n[Step] [Parameter] [Value] [Description]\n1. Reagent; 5 uL; 2500 lymphoblastoid cells/well\n2. Time; 5 hr; 37 C incubation\n4. Controls; 23 nL; Tetraoctylammonium bromide 6.4pM to 92 uM\n5. Time; 24 hr; 37 C incubation\n6. Reagent; 5 uL; CellTiter Glo reagent\n7. Time; 30 min; Room Temperature\n8. Detection; Luminescence; Viewlux plate reader\nKeywords: cell viability, cytotoxicity, lymphoblastoid cell line, luminescence, NTPHTS, NTPHTS_NCGC, NIEHS, DSSTox, MLSMR, MLSCN, NIH Roadmap, qHTS, NCGC", "values": [
      {"smiles": "NCC(O)c1ccc(O)cc1", "note": "(stereo unspecified)", "Potency": "inactive"},
      {"smiles": "CNCC(O)c1ccc(O)cc1", "note": "(stereo unspecified)", "Potency": "inactive"},
      {"smiles": "CCCC(C)(COC(N)=O)COC(=O)NC(C)C", "note": "(stereo unspecified)", "Potency": "inactive"},
      {"smiles": "Oc1ccc(Cl)cc1Cc1ccccc1", "Potency": "inactive"},
      {"smiles": "CC(=O)Oc1ccccc1C(=O)Nc1ncc([N+](=O)[O-])s1", "Potency": "39.8 µM (active)"},
      {"smiles": "Oc1cccc2cccnc12", "Potency": "7.94 µM (active)"},
      {"smiles": "OCCOc1ccccc1", "Potency": "inactive"},
      {"smiles": "CCOP(=S)(OCC)Oc1cc(C)nc(C(C)C)n1", "Potency": "inactive"},
      {"smiles": "c1ccc2c(c1)Nc1ccccc1S2", "Potency": "inactive"},
      {"smiles": "N[C@@H](Cc1ccc(N(CCCl)CCCl)cc1)C(=O)O", "Potency": "20 µM (active)"},
      {"smiles": "Oc1ccccc1-c1ccccc1", "Potency": "inactive"}
    ]}
  ]
}
